Source: PubChem BioAssay (National Center for Advancing Translational Sciences (NCATS))
This is a sample that favours compounds with a hit; in the whole collection about 7% have one here.
a7 integrin act = qHTS for Activators of Integrin-Mediated Alleviation for Muscular Dystrophy; alpha7betagal myoblasts, beta-gal FDG fluorescence, 48 h; Potency, µM (highest dose often 38.3 µM), for inactives: top-dose activation, usual class: activators; hit rate 0.064% among 350,000;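 note: potency is the fitted concentration of half-maximal effect; 100% = response of the positive control SU9516; nearly all actives have a fitted effect of over 60% in size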
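alpha7betagal+/- myoblasts (passage 13, 250/well) treated 48 h at 37C with compounds at 1:260 dilution of DMSO stock. Lysed, then beta-galactosidase activity read as FDG fluorescence (ex 480/em 540) after 30 min, with pre-read for autofluorescence.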
ATXN2 expr inh = Primary qHTS for Inhibitors of ATXN expression; HEK-293 ATXN2-luciferase reporter, luminescence, 24 h; Potency, µM (highest dose often 57 µM), for inactives: at the highest dose activity change, negative = inhibition, most hits filed as inhibitors; hit rate 0.72% among 360,000; AID 1745845, 2022; note: potency is the fitted concentration of half-maximal effect; % is set by controls: 0 for no effect and ±100 for the full control effect; nearly all actives have a fitted effect of over 55% in size
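ATXN2-luciferase reporter cells (luciferase flanked by upstream and downstream ATXN2 gene portions) were treated 24 h at 37 °C with compounds at up to 57 uM. SteadyGlo luminescence gave expression; GF-AFC fluorescence gave viability.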
D3 antag = qHTS of D3 Dopamine Receptor Antagonist: qHTS | AID 652054, 2013 | D3R cells, DiscoveRx beta-arrestin luminescence, antagonist mode; stronger effect = lower value | max response, negative = inhibition, % | hit rate 2.5% among 360,000; in the data active = max response below about -50%; inconclusive = no clear call, values can overlap the other calls; note: % is set by controls: 0 for no effect and ±100 for the full control effect
Target sequence (P35462 whole entry, looked up): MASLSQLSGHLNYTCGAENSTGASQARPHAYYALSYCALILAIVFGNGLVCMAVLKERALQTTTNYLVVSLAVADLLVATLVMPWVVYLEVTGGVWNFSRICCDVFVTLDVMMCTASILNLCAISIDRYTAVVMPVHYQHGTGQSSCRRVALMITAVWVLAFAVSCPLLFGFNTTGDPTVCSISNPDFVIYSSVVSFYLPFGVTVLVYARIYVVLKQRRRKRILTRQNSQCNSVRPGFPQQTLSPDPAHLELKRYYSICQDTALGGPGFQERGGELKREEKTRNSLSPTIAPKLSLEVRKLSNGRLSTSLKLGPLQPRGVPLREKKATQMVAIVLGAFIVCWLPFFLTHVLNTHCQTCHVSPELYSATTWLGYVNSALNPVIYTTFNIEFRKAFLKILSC
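Cells plated overnight at 1500 cells/well, then exposed to library compounds with dopamine controls for 90 minutes at 37 degrees C. DiscoveRx reagent added for 30–60 minutes at room temperature; luminescence read, quantitative HTS format.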
S2 tox = Viability Counterscreen for Primary qHTS for Inhibitors of ATXN expression; Potency, µM (doses to about 56.7 µM), actives largely listed as cytotoxic; hit rate 0.49% among 400,000; S2 cells (HEK-293 line with an ATXN2-luciferase reporter) viability, CellTiter-Fluor protease fluorescence, 24 h; note: potency is the fitted concentration of half-maximal effect; nearly all actives have a fitted effect of over 40% in size
D3 ag = qHTS of D3 Dopamine Receptor Agonist: qHTS; D3R DiscoveRx beta-arrestin cells, luminescence, 90 min; max activation, %; hit rate 0.58% among 410,000; in the data active = max activation above about 30%; note: 0% is about no effect
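Agonist mode: compounds and dopamine controls were applied to plated cells for 90 min at 37 degrees C after an overnight attachment at 1500 cells/well. Luminescent read-out followed 30 - 60 minutes at room temperature with DiscoveRx detection reagent.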
IL1B secr inh = qHTS for Inhibitors of Inflammasome Signaling: IL-1-beta AlphaLISA Primary Screen | THP-1 LPS/ATP IL-1B secretion, AlphaLISA, 16 h; stronger effect = lower value | activity change, % at 57.5 µM | hit rate 4.7% among 360,000 | AID 743279, 2014; in the data active = activity change below about -50%; inconclusive = mostly about -30% to -49%; note: % is set by controls: 0 for no effect and ±100 for the full control effect
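THP-1 cells pretreated 1 hr with compounds (up to 57.5 uM final), then stimulated with LPS (250 ng/mL final) plus ATP (1.25 mM final); secreted IL-1B measured by AlphaLISA after 16 hr, decreased signal indicating inhibition.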
* marks the source's active call; other numbers are inactive results; i = inactive; ? = inconclusive; · = not tested or not shown; ! = not active in a repeat; [ ] = another dose, or the depositor's remark. Unless noted, calls come from the whole dose curve; as a rule, active = well fitted curve in the direction sought with a large enough effect; inconclusive = small, poorly fitted or top-dose-only effect, or another doubt; inactive = no such curve, though single readings can be large; an effect the other way counts as inactive or inconclusive.

SMILES	a7 integrin act	ATXN2 expr inh	D3 antag	S2 tox	D3 ag	IL1B secr inh
COc1ccccc1/C=C/C(=O)NC(=S)Nc1ccccn1	-52%	·	-5	i	-6	16
Cc1cc2nc(-c3ccc(OCc4ccccc4C)cc3)cc(C(F)(F)F)n2n1	·	1%	·	i	1	·
COc1ccc(Br)cc1CN(C)C(=O)c1ccccc1OCc1c(C)noc1C	-16%	-3%	-7	i	-2	-65*
c1ccc(Cc2nnc(N3CCOCC3)c3ccccc23)cc1	-18%	4%	10	i	0	-11
COc1cc(Br)cc(C=Nc2cccc(C(F)(F)F)c2)c1O	-13%	-24%	-81*	i	-14	-50*
Clc1ccc(CNCCC2=CCCCC2)cc1	-7%	-39%	-71*	?	-53	-76*
CCCCC[C@H](C)N1C[C@H](COCc2ccccc2)Oc2cc(N3CCC[C@@H]3CO)ccc2S1(=O)=O	·	0%	24	?	7	?
COc1cccc(CNc2ccc(N3CCC(C)CC3)cc2)c1OC	-62%	-14%	-64*	i	-27	-21
COc1ccc(C(=O)CSc2cc(C)[nH]c(=O)n2)cc1	5%	·	-51*	i	-3	21
CCCNc1ncnc2[nH]ncc12	6%	2%	0	i	15	19
Cc1ccc2cc(CCNC(=O)CCCc3ccccc3)c(=O)[nH]c2c1C	25%	9%	4	i	11	-1
CC(=O)OCC(=O)[C@@]1(O)CC[C@H]2[C@@H]3CCC4=CC(=O)C=C[C@]4(C)[C@@H]3[C@@H](O)C[C@@]21C	·	-3%	·	·	·	·
CC(=O)Nc1cccc(C(=O)/C=C/c2cccs2)c1	-34%	55%	-62*	?	-5	-105*
COc1ccc(C2CCCN2C(=S)Nc2cccc(Cl)c2)cc1OC (stereo not given)	-20%	-1%	-9	i	13	-87*
COc1ccc(/C=C/C(=O)c2ccncc2)c2ccccc12	-52%	0%	-27	?	-2	-29
COc1cccc(NC(=S)N2CCCC2c2ccc(OC)c(OC)c2)c1 (stereo not given)	12%	43%	-20	i	1	-6
Cn1c(SCC(=O)Nc2cc(Cl)cc(Cl)c2)nnc1-c1ccc2nonc2c1	-39%	32µM*	-20	?	-20	·
CCCN(CCC)S(=O)(=O)c1cccc(-c2csc(C)n2)c1	-16%	-15%	-10	i	-15	-55*
Cn1ccnc1/C(=N\NC(=O)c1ccccc1)c1cccc([N+](=O)[O-])c1	-54%	-25%	-19	i	-19	-51*
COc1cccc(C(=O)O[C@H]2[C@H](Cc3ccccc3)NS(=O)(=O)[C@H]3C[C@@H]4C=C[C@]23O4)c1	0%	8%	-52*	i	-4	-1
CN1C(=O)/C(=C/C=C2\SCCN2C)N(C)C1=S	-4%	9%[11.3 µM]	-12	?	-3	-12
O=[N+]([O-])c1cc(F)c(N2CCCCC2)cc1N1CCOCC1	-23%	8%	33	i	-4	0
Cc1ccc(C(C)C)c(OCc2nn(CC(=O)c3ccc(OC(F)F)cc3)c3[n+]2CCCCC3)c1	-74%	?	-7	?	-10	-107*
O=C(N/N=C/c1cc(Cl)cc(Cl)c1O)c1ccncc1	-38%	·	18	i	6	10
COc1ccc(CCCCCCOCc2ccccc2)cc1	0%	1%	-21	i	0	0
SMILES	a7 integrin act	ATXN2 expr inh	D3 antag	S2 tox	D3 ag	IL1B secr inh
CC(=O)N1CCc2cc(S(=O)(=O)NC(CC(C)C)C(=O)Nc3ccc(C(C)C)cc3)ccc21 (stereo not given)	·	42%	·	i	3	·
O=C(Nc1ccc(Oc2ccccc2)cc1)C1CCN(c2c3c(nc4ncnn24)CCC3)CC1	-64%	?	38	?	14	-91*
COc1cc(/C=N/OCC(=O)NC23CC4CC(CC(C4)C2)C3)ccc1OCc1ccccc1	-41%	13%	8	i	-2	-72*
COc1ccccc1CNC(=O)C(C)n1c(=O)cc(-c2ccccc2)c2c(C)nn(C)c21 (stereo not given)	·	-35%	·	i	-11	·
Cn1cc(CNCc2cn(C)nc2-c2ccc(C3CCCCC3)cc2)cn1	-78%	?	0	i	-3	-71*
CC(C)n1ncc2c(C(=O)N3CCN(c4ccc(F)cc4)CC3)cc(-c3ccccc3)nc21	33%	12%	32	i	16	-58*
Cc1ccccc1NC(=O)CN1C(=O)CSc2ccccc21	-33%	-4%	-9	i	8	-3
CCC(C)Oc1cc(-c2ccnc(Nc3cccc(Cl)c3)n2)ccn1 (stereo not given)	6%	?	35	i	26	-86*
CC(c1ccccc1)N1CCN(C(=O)CCl)CC1 (stereo not given)	-75%	·	38	?	1	-79*
COc1ccc(-n2nc(C(=O)NCC(=O)NCCCN3CC(C)CC(C)C3)c3ccccc3c2=O)cc1Cl (stereo not given)	-53%	?	-21	?	-13	-71*
CCCCC[C@@H](C)N1C[C@H](COCc2ccccc2)Oc2cc(N3CC[C@H](N(C)C)C3)ccc2S1(=O)=O	·	?	23	25µM*	3	-82*
O=C(C1CCN(c2ncnc3c2nc2n3CCCCC2)CC1)N1CCN(c2ccc(F)cc2)CC1	-47%	·	0	·	48*!	-19
OC1CCCN(CC(O)COC(c2ccc(F)cc2)c2ccc(F)cc2)C1 (stereo not given)	-22%	-34%	5	i	-16	?
O=C(COc1ccc(Cl)cc1)N/N=C/c1cccc2cccnc12	-25%	25µM*	7	i	2	i
CCOC(=O)CNC(=S)N(Cc1ccccc1F)C1CCCCC1	13%	-12%	-11	i	-2	4
Cc1cc(C)cc(NC(=O)Nc2ccc(-n3ccc(C(F)(F)F)n3)cc2)c1	-1%	-18%	6	?	14	-77*
CC(Sc1ccc(Cl)cc1)C(=O)NCc1cccnc1 (stereo not given)	20%	4%	0	i	8	15
Cc1ccc(NC(=O)/C(C#N)=C/c2ccccc2C(F)(F)F)cc1	-2%	2%	2	i	-8	-24
